The campaign covered roughly 350,000 compounds. About 1,600 (0.46%) were called active.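 Rule for the calls: active = activation of at least 50%, plus an integration ratio under a set limit after plate pattern correction; inactive = the rest.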 What follows is part of a selection rich in actives, with near analogues and random picks from the rest.

This assay deals with CRF-binding protein / CRF receptor 2 complex (human). The assay can be described thus: agonists of CRF-BP/CRF-R2 complex, primary screen, cell-based, HEK293, calcium dye fluorescence, uHTS (AID 588473).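 Note: plate controls were neutral control wells without compound for no effect and CRF at EC100 for full effect.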 As to conditions: calcium dye fluorescence (FLIPR), at 13.2 µM, hits give high values.
In the case of `CCCCC(=O)N/N=C/c1c(O)n(CC)c(=S)n(CC)c1=O`, the activation is 89% (active).

With `COc1cccc(N2C(=O)NC(=O)/C(=C\c3cn(C)c4ccccc34)C2=O)c1`, the activation was 113% (active).

Regarding `c1ccc(C(CN2CCCCC2)c2ccccc2)cc1`, the activation was -0.78% [percent of saturating CRF peptide response] (inactive).

In the case of `COc1ccc(N2C(=O)/C(=C/c3ccco3)C(=O)NC2=S)cc1`, the activation is 4.87% (inactive).

For the molecule `Cc1nc2ccccn2c1P(=S)(N1CCCCC1)N1CCCCC1`, the activation was 63.2% (active).

In the case of `COC(=O)N(c1ccc(OC)cc1)P1(=S)OCCC(C)O1` (stereo not given), the activation is -2.1% (inactive).

As for `CCCCC(=O)N/N=C/c1c(O)n(CCC2=CCCCC2)c(=O)[nH]c1=O`, the activation was 0.08% (inactive).

Regarding `O=C(c1cc(S(=O)(=O)N2CCOCC2)ccc1F)N1CCC2(CC1)OCCO2`, the activation was 2.62% (inactive).

Regarding `CCOP(=S)(OCC)C(O)CCCCCn1c(=O)c(F)cn(C2CCCO2)c1=O` (stereo not given), the activation was -3.57% (inactive).

As to `COc1cccc(N2C(=O)NC(=O)/C(=C\c3ccc([N+](=O)[O-])s3)C2=O)c1`, the activation is 4.02% (inactive).

`COc1ccc(C2NCc3ccc4c(c3-n3cccc32)OCO4)cc1OC` (stereo not given): the activation was -1.07% (inactive).

In the case of `CN1CCN(Cc2ccc(OC(F)(F)F)cc2)CC1`, the activation is -0.02% (inactive).

On to `CCCCCn1c(=O)c(C(=O)NCc2ccccc2)c(O)c2ccccc21`, for which the activation was 4.58% (inactive).

Turning to `Cn1c(O)c(C=NCCCC(=O)O)c(=O)n(C)c1=O`, the activation is 3.61% (inactive).

With `COC(=O)C1=C(c2ccc(C(C)=O)cc2)C[C@@H]2CC[C@H]1N2C(=O)NCCNC(C)=O`, the activation was -2% [percent of saturating CRF peptide response] (inactive).

These data come from PubChem BioAssay AID588473 (Sanford-Burnham Center for Chemical Genomics, 2011).
